# In PubChem BioAssay (NCI):
# Compounds without any hit were thinned out: in the full panel of roughly 83,000, 20% have a hit.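 Single-dose data. Exposure time 48 hours. Values below 10 considered active.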 A number with no mark means an inactive call. The source made the active and inactive calls.
# Experiments:
# Assay in all cases: NCI-60 one-dose screen, 48 h (100 = growth as untreated, 0 = no growth, -100 = all killed)
# Details in all cases: 10 µM unless noted
# [1] = system: NCI-H23 lung
# [2] = system: NCI-H226 lung
# [3] = system: NCI-H322M lung
# [4] = system: HOP-62 NSCLC
# [5] = system: NCI-H460 lung
# [6] = system: HOP-92 NSCLC
# [7] = system: NCI-H522 lung
# [8] = system: A549/ATCC NSCLC
# [9] = system: 786-0 renal
# [10] = system: DU-145 prostate
# [11] = system: K-562 leukemia
# [12] = system: MALME-3M melanoma
# [13] = system: MDA-MB-231 breast
# [14] = system: RXF 393 renal
# [15] = system: SF-268 CNS
# [16] = system: SF-295 CNS
# [17] = system: SF-539 CNS
# [18] = system: UACC-257 melanoma
# [19] = system: M14 melanoma
SMILES,growth [1],growth [2],growth [3],growth [4],growth [5],growth [6],growth [7],growth [8],growth [9],growth [10],growth [11],growth [12],growth [13],growth [14],growth [15],growth [16],growth [17],growth [18],growth [19]
N#C/C(=C\c1ccc(Br)cc1)n1nnc2ccccc21,13.5%,-23.9% (active),-12.2% (active),17.9%,-23.2% (active),-15% (active),-6.64% (active),18.1%,5.88% (active),14.5%,14.5%,24.1%,0.304% (active),-15.4% (active),23.9%,16.1%,-3.55% (active),13.4%,10.7%
O=S(=O)(NCCNc1cc(-c2c(-c3cccc(O)c3)nc3sccn23)ccn1)c1ccc(Br)cc1,76.2%,62.3%,81.1%,102%,54.1%,74.9%,66.1%,50.1%,52.7%,57.9%,34.5%,78.8%,72.8%,60%,41.3%,69%,75.2%,89.1%,60.8%
O=C(CC12CC3CC(CC(C3)C1)C2)NCCOCCOCCNC(=O)c1cc2c(o1)C(=O)c1ccccc1C2=O,-52.9% (active),-71.7% (active),-90.2% (active),-58.3% (active),-72.6% (active),-8.25% (active),-49.5% (active),-61.7% (active),-29.1% (active),-95.7% (active),1.74% (active),-97.1% (active),-9.38% (active),-92.3% (active),-16.4% (active),-94.2% (active),-96.1% (active),-95.3% (active),-73.6% (active)
Cc1[nH]c(-c2nc3ccccc3[nH]2)c(C)c1C(=O)N1CCOCC1,88.5%,91.4%,94.6%,105%,101%,91.1%,91%,101%,102%,107%,106%,95.7%,83.7%,93.6%,99.5%,96%,96.2%,94.1%,95%
O=S(=O)(Cc1ccccc1)c1nc2ccccc2s1,56.3%,82.9%,93.8%,105%,103%,33.7%,13.2%,98.4%,88.9%,86.7%,13.5%,73.6%,85.1%,109%,79%,109%,92%,78.7%,18.3%
CCCCCCNCc1cc(C(C)(C)C)cc(CNCCCCCC)c1O,-8.06% (active),-60.5% (active),-78.9% (active),-90.1% (active),-76.3% (active),-36.3% (active),-66% (active),-85.4% (active),-90.5% (active),-78.7% (active),-48.8% (active),-73.2% (active),-83.6% (active),-93.3% (active),9.67% (active),29.4%,-89.9% (active),-84.1% (active),-88.6% (active)
O=C1Nc2ccc(Cl)cc2/C1=N/N=C/c1c[nH]c2ccccc12,86.1%,81.9%,75.5%,80.4%,72%,93.1%,73.2%,87.2%,95.8%,64.2%,88.4%,82.8%,64.3%,62.7%,76.2%,103%,82.6%,98.8%,72%
CCCCOC(=O)c1ccc(NC(=O)C(C)N2CCOCC2)cc1 (stereo not given),98.5%,84.3%,95.7%,99.5%,105%,76.7%,67.9%,97.3%,99.1%,107%,91.1%,91.8%,102%,102%,103%,101%,102%,98.3%,93.7%
NC(=Nc1ccc(N)cc1)C(N)=Nc1ccc(N)cc1,108%,94.4%,105%,107%,106%,112%,111%,68.4%,99.6%,106%,81.7%,135%,93.5%,84.1%,104%,111%,96.9%,31.8%,99.7%
O=C(NCc1cccnc1)c1cc(-c2csc3c(=O)cc(N4CCOCC4)oc23)cc2c1OCCO2,50.3%,49.8%,40%,30.9%,52.5%,19.3%,28.4%,40.2%,43.5%,70%,24.8%,47.9%,21.5%,40.6%,53%,30%,10.6%,47%,43.4%
CSc1nc2sc3cc(Cl)ccc3n2c(=N)c1C#N,82.2%,57%,107%,119%,92.7%,77%,94.3%,62.3%,47.6%,96.1%,110%,40.1%,72.8%,-0.36% (active),47.3%,26.1%,70.2%,45.7%,82.4%
COc1ccccc1NC(=O)Nc1ccc(-c2nc3ccccc3o2)cc1,99.4%,99%,88.7%,95.8%,101%,111%,112%,82.2%,89.2%,101%,83.4%,95.3%,98.5%,108%,104%,96.8%,96.7%,101%,102%
COc1cc2c(cc1OC)-c1ccc3cc4c(cc3c1N(CCN1CCCC1)C2)OCO4,10.9%,-3.34% (active),5.86% (active),-18.1% (active),-19.4% (active),22.8%,-39.7% (active),5.78% (active),-32% (active),11.5%,-3.86% (active),51.4%,-38.6% (active),-3.76% (active),20.1%,4.42% (active),4.16% (active),44.2%,17.4%
C[C@@H](C[C@H](CCOCc1cccnc1)c1ccccc1)c1cc2ccccc2o1,90.7%,80.2%,90.5%,81.8%,98.4%,84.9%,78.2%,90.2%,93.8%,98.7%,81.5%,95.5%,98.1%,92.8%,89.3%,97.6%,98.8%,94%,92.8%
CN(C)CN1CCN(c2ccc3nc(-c4ccc5nc(-c6ccc(C(F)(F)F)cc6)[nH]c5c4)[nH]c3c2)CC1,55.6%,64.2%,87.1%,57.6%,10.6%,75.8%,42.1%,83.8%,78.5%,45%,11.6%,-4.2% (active),63.1%,50.3%,67.8%,60.7%,65.8%,40.7%,32.2%
